# Shown are actives, neighbours in structure and some others; about 3.7% of the full set was active somewhere.
# BRCA1 expr act: BRCA1 expression activation. MCF7-BRCA1-FFLuc reporter, luminescence, 48 h; response scale: scaled: vehicle 0%, 10 µM genistein 100%. Potency, µM (series often up to 46.1 µM), for the others: at the top dose activation, hits mostly activators. 380,000 tested, 1.1% active. AID 624202; further: potency means the concentration at half of the fitted maximal effect; nearly all actives have a fitted effect of over 80% in size
#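 48 h compound treatment of MCF7-BRCA1-FFLuc cells (phenol-red free MEM, 37 °C), then 15 min with luciferase substrate and luminescence imaging.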
# D3 ag: agonists of human D3 dopamine receptor | AID 652048 | P35462 | max activation, % | 410,000 tested, 0.58% active | D3R DiscoveRx beta-arrestin cells, luminescence, 90 min; in the data active means max activation above about 30%; further: 0% is about no effect
#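 Agonist-mode cell screen: cells plated at 1500/well and incubated overnight at 37 °C, then exposed to library compounds for 90 min at 37 °C. Detection reagent was added for 30–60 min at room temperature, and luminescence was read.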
# B2AR arrestin: beta2AR (human) beta-arrestin recruitment activity. P07550. beta-arrestin recruitment to beta2AR, cell-based reporter. Potency, µM (top dose mostly 46.1 µM), inactives show at the highest dose activation, hits mostly activators. 330,000 tested, 0.02% active. AID 492947;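 further: potency means the concentration at half of the fitted maximal effect; 0% = DMSO controls and full agonism = EC100 isoproterenol or metaproterenol; nearly all actives have a fitted effect of over 65% in size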
# DRD3 antagonist: blocks the human D3 dopamine receptor | D3R cells, DiscoveRx beta-arrestin luminescence, antagonist mode; stronger effect = lower value | max response, negative = inhibition, % | AID 652054 | 360,000 tested, 2.5% active; in the data active means max response below about -50%; inconclusive means no clear call, values can overlap the other calls; further: on the % scale 0 is the no-effect control and ±100 the full control effect
#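 Cells expressing the human receptor were seeded at 1500 cells/well, incubated overnight at 37 degrees C in 5% CO2, then exposed to library compounds with dopamine controls for 90 minutes at 37 degrees C before luminescent detection.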
# PTHR1 agonist: agonists of human PTHR1 parathyroid hormone receptor | Q03431 | HEK293 GP2 PTHR1 cells, GloSensor cAMP luminescence, 1 h | Potency, µM (top dose mostly 115 µM), inactives show top-dose activation, hits mostly activators | 410,000 tested, 0.075% active; further: potency means the concentration at half of the fitted maximal effect; nearly all actives have a fitted effect of over 55% in size
# Target sequence (Q03431 whole entry, looked up): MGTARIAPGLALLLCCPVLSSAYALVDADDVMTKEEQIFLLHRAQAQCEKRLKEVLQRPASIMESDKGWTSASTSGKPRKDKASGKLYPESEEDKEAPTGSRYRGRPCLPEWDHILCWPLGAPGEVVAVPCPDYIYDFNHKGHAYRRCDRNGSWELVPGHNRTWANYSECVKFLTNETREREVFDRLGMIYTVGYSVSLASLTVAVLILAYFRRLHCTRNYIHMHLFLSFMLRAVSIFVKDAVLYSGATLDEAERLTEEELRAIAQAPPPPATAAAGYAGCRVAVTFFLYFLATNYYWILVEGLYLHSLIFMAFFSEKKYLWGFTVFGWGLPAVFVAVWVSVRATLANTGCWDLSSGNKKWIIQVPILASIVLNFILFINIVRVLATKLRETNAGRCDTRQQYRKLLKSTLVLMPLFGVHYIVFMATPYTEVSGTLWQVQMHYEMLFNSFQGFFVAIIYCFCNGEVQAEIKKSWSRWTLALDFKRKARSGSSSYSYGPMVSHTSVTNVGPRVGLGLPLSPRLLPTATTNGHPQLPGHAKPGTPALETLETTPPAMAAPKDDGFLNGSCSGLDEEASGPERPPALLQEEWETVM
#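 HEK-293-derived GP2 cells expressing PTHR1 and a GloSensor cAMP reporter, 3,000/well, plated overnight, given luciferin plus IBMX (each 0.5 mM as added) for 1 h at 37 °C, then compound for 1 h at 37 °C. Luminescence was read after 15 min at room temperature.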
# RGS4 inhibitor: blocks human RGS4-accelerated GTP hydrolysis | P49798 | Transcreener GDP fluorescence polarization, RGS4-accelerated GTP hydrolysis | Potency, µM (titrated, usually from 114 µM), without a hit: at the top dose activity change, negative = inhibition, hits mostly inhibitors | 390,000 tested, 0.039% active | AID 504845; further: potency means the concentration at half of the fitted maximal effect; on the % scale 0 is the no-effect control and ±100 the full control effect; nearly all actives have a fitted effect of over 75% in size
#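 MLSMR compounds (23 nl, pin-transferred) preincubated 10 min at room temperature with a 500nM (2x) first reagent, then RGS4 at 900nM (2x) plus Transcreener GDP mix added; fluorescence polarization (620/688 nm) read before and after 90 min at 30 °C.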
# Starred values were filed as active, the others as inactive; i = inactive; ? = inconclusive; . = not tested or not shown; ! = not confirmed by another sample; [ ] = another dose, or the depositor's remark. Unless noted, the call rests on the fitted dose curve; in most records, active means well fitted curve in the direction sought with a large enough effect; inconclusive means small, poorly fitted or top-dose-only effect, or another doubt; inactive means no such curve, though single readings can be large; an effect the other way counts as inactive or inconclusive.
SMILES,BRCA1 expr act,D3 ag,B2AR arrestin,DRD3 antagonist,PTHR1 agonist,RGS4 inhibitor
Fc1ccc(Nc2nnc(C(F)(F)F)s2)cc1Cl,-68.8%,-10.0,-0.7%,3.7,-36.3%,-20.1%
O=[N+]([O-])c1cccnc1S(=O)(=O)c1ccccc1,-91.8%,-8.6,-0.1%,-73.6*,-25.8%,-34.2%
c1coc(Cn2nnnc2CN2CCN(C3CCCC3)CC2)c1,0.4%,-2.7,0.0%,-68.5*,-4.6%[57.5 µM],-26.5%
COC(=O)CN1C(=O)[C@H]2[C@@H](/C=C/c3ccccc3)N3C(=O)CN(CCO)C(=O)[C@@]3(Cc3ccccc3)[C@H]2C1=O,3.5%,14.5,-0.2%,-13.4,-16.0%,11.0%
Cc1ccc(-c2noc(CCC(=O)N3CCN(c4cc(C)ccc4C)CC3)n2)cc1,13.4%,5.9,-0.4%,53.1,-34.7%,7.2%
CCOC(=O)c1c(C)n(C)c2ccc(OC)c(NC(=O)CN3CCSCC3)c12,-13.6%,0.1,-0.6%,-21.1,-38.1%,-11.0%
C[N+](C)(C)CCCC(=O)c1ccc2c(c1)OCO2,-4.7%,2.1,-0.8%,-0.7,i,3.4%[11.4 µM]
COC(=O)c1cc(=O)nc2sc3ccccc3n12,3.2%,0.0,-0.7%,-51.2*,i,-6.1%
Cc1nc(N2CCN(c3ccccn3)CC2)c2c(C)c(C(=O)Nc3c(F)cc(F)cc3Br)sc2n1,-16.9%,39.3*,0.5%,39.8,i,13.2%
CCn1c(C)c(C)c2cc(C(=O)NCC(C)c3ccccc3)ccc21 (stereo not given),.,-5.8,.,.,-20.2%,-32.2%
O=C(Cc1c(F)cccc1Cl)Nc1nccs1,10.8%,-4.3,-0.6%,-3.1,-10.5%,4.8%
COc1cccc(C(=O)N=c2sc3cc(S(C)(=O)=O)ccc3n2C)c1,6.31µM*,-1.5,0.0%,-4.6,24.7%,1.9%
CC1CCN(C(=O)Cn2c(=O)oc3ccccc32)CC1,10.7%,-4.4,-0.5%,0.0,-3.2%,-24.2%
CCOC(=O)c1c(C)[nH]c(C)c1S(=O)(=O)NCCN1CCN(c2ccccc2F)CC1,3.9%,-15.1,0.0%,-57.7*,-86.2%,13.5%[11.4 µM]
Cc1noc(C)c1NC(=O)N(C)C[C@@H]1Oc2ccc(NC(=O)Cc3cn(C)c4ccccc34)cc2CC(=O)N([C@H](C)CO)C[C@@H]1C,15.9%,23.4,0.1%,0.0,19.7%,-16.3%
Nc1c(C(=O)c2ccccc2)sc(Nc2ccc(Cl)c(Cl)c2)c1C(=O)Nc1ccccc1,.,1.7,.,.,-45.9%,-50.6%
CC(=O)C1CCCN(C(=O)c2ccc3oc(CCc4ccccc4)nc3c2)C1 (stereo not given),0.0%,-5.9,-0.9%,-21.8,-60.9%,-1.8%[56.9 µM]
OCCN1CCN(CCOc2cccc(Cl)c2)CC1,12.2%,39.9*,-1.0%,?,-2.5%,20.0%
COCOc1ccc(/C=C/C(=O)c2c(O)cc(OCOC)cc2OCOC)cc1,-15.1%,42.7*,.,31.3,-48.4%,8.8%
CC1CCCN(CCCOc2ccc([N+](=O)[O-])cc2)C1 (stereo not given),40.0%,-6.9,-0.4%,-14.2,i,-29.4%
COc1ccccc1N1CCN(c2ccc(=O)n(CC(=O)O)n2)CC1,-1.4%,3.8,.,.,i,13.0%
CCc1ccc(OC2(C)CCN(Cc3ccc(SC)cc3)C2)cc1 (stereo not given),-6.3%,-23.5,.,-59.8*,-24.4%,.
CCOc1ccc(N=Nc2ccc(O)c3ncccc23)cc1,-82.2%,-2.9,-0.6%,-58.4*,-1.1%,-1.7%
Cc1cccc(CN2CCN(C3CN(C4CCCCC4)S(=O)(=O)C3)CC2)c1 (stereo not given),-3.4%,-14.3,.,-57.0*,-16.3%,.
COc1cc(CN2CCCCC2)ccc1OCc1ccccc1,10µM*,-15.8,-0.2%,22.4,i,8.6%
SMILES,BRCA1 expr act,D3 ag,B2AR arrestin,DRD3 antagonist,PTHR1 agonist,RGS4 inhibitor
O=C(O)/C=C/C(=O)N1CCN(c2cccc(Cl)c2)CC1,-5.2%,-17.2,-0.2%,-59.8*,?,31.0%
COc1ccccc1Cc1c(-c2ccco2)nc2c(C)cc(Br)cn12,-68.9%,-16.5,.,-92.4*,-6.8%,.
COc1ccccc1CNc1ncnc2c1c(-c1ccccc1)cn2-c1cccc(C)c1,.,-2.2,.,.,i,3.9%
CSc1ccc(OC2(C)CCN(Cc3ccc(-c4ccccn4)cc3)C2)cc1 (stereo not given),-7.0%,1.2,.,-55.2*,-12.9%,.
COc1ccccc1-c1nnc(NC(=O)c2ccc(S(=O)(=O)N(C)C)cc2)o1,-44.3%,0.6,-0.1%,167.3,-8.8%[57.5 µM],-11.1%
CCCCN(C)C(=O)c1cc2cc3ccc(OC)cc3nc2o1,4.47µM*,-0.2,-0.4%,-2.6,-18.5%,21.7%
Cn1c2ccccc2c2cc([N+](=O)[O-])ccc21,-13.0%,4.6,-0.5%,-1.3,-1.3%,-24.1%
CCc1cc2c(COC(=O)CCNS(=O)(=O)c3cccc(C(F)(F)F)c3)cc(=O)oc2cc1O,-15.7%,-0.8,-0.6%,15.8,-5.8%,-9.5%
CCCC1=NN(c2ccc([N+](=O)[O-])cc2)C(=O)/C1=C/N(C)C,6.0%,5.1,-0.5%,-15.3,i,26.6%
Cc1ccc(NC(=O)c2ccc(Nc3ccccc3F)nc2)cc1,8.91µM*,1.0,0.0%,7.2,-12.3%,-19.5%
Cc1[nH]c2ccccc2c1C(=O)CSc1nc2ncc(Cl)cc2[nH]1,-26.7%,-8.9,-0.9%,-60.8*,-7.0%,-15.1%
CC1CCC(C(C)C)C(OC(=O)Cn2c(-c3ccc(Cl)cc3)[n+](C)c3ccccc32)C1 (stereo not given),-35.8%,-26.2,-0.6%,?,-38.5%,-4.6%[56.9 µM]
CC(=O)NC(C)(c1ccccc1)c1nc(-c2cccc3cccnc23)cs1 (stereo not given),0.6%,-1.0,.,0.0,-14.2%,.
CSc1ccc(CNC(=O)C2CCC(=O)N(Cc3cccc(F)c3)C2)cc1 (stereo not given),-8.0%,0.5,-0.1%,-0.9,i,-4.6%
CC(=O)Nc1cccc(C(=O)/C=C/c2cccs2)c1,-17.9%,-4.9,-0.1%,-62.4*,-32.5%,-24.4%
Cc1nc(SCC(=O)N2CCN(c3ccccc3)CC2)c2oc3ccccc3c2n1,-33.1%,42.2*,-0.1%,117.6,-12.0%,-3.6%
O=c1c2ccccc2nc(SCCN2CCCCC2)n1CCc1ccccc1,-64.7%,-10.1,-0.2%,-56.1*,i,-33.1%
CCCCN1CC(N2CCCCC2)CS1(=O)=O (stereo not given),3.2%,7.4,.,13.6,-21.1%,.
COC(=O)C(Cc1c[nH]c2ccccc12)NC(=O)c1ccccc1Br (stereo not given),10.6%,2.2,-0.4%,-3.2,-30.4%,4.5%
CCC(=O)[C@@]1(C)[C@H](C)C[C@H]2[C@@H]3CCC4=CC(=O)C=C[C@]4(C)[C@H]3[C@@H](O)C[C@@]21C,-15.7%,8.8,-1.0%,0.0,i,-0.2%

# Screening data (PubChem BioAssay)
